LMNA splice mod – modulators of lamin A splicing; HeLa LMNA splicing GFP/RFP minigene ratio, 48 h; Potency, µM (series often up to 46.1 µM), without a hit: top-dose ratio change, negative = inhibition, hits mostly inhibitors; 200,000 compounds, 0.01% hits; AID 1487; active = well fitted inhibition curve with a large enough effect in the signal ratio, with a control signal flat, not every such curve was filed as active; inconclusive = small, poorly fitted or top-dose-only effect, or effect the other way, or a change in a side signal; the % refers to the signal ratio
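S3 HeLa stable clones carrying a lamin A-EGFP splicing minigene plus DsRed2 were seeded at 600 cells/well in Opti-MEM with 2% FBS, pin-dosed and incubated 48 h at 37°C. Acumen cytometry (488 nm) gave the GFP/RFP total-intensity ratio.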
ALDH1A1 block – ALDH1A1 (human) enzyme inhibition; P00352; Purified ALDH1A1, NADH fluorescence, propionaldehyde substrate; Potency, µM (series often up to 75.3 µM), for the others: at the top dose activity, negative = inhibition, hits mostly inhibitors; 220,000 compounds, 7.3% hits; active = well fitted inhibition curve with a large enough effect, not every such curve was filed as active; inconclusive = small, poorly fitted or top-dose-only effect, or another doubt; inactive = no such curve, though single readings can be large or run the other way;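 also: plate controls were no enzyme wells and a reference inhibitor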
Target sequence (P00352 whole entry, looked up): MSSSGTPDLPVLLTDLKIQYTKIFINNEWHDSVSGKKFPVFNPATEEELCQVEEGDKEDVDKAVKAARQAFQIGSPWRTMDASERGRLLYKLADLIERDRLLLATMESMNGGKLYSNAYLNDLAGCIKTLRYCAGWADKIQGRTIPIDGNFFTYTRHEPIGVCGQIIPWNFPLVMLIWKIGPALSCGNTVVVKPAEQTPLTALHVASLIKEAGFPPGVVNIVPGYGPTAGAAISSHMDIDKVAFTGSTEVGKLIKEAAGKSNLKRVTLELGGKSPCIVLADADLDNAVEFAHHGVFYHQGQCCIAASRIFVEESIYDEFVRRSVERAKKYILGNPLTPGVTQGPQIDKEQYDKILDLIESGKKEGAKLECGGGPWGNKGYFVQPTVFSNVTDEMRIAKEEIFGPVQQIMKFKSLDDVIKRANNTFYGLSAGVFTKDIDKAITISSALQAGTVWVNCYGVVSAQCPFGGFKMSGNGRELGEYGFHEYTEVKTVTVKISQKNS
HPGD inh – HPGD (human) dehydrogenase inhibition. P15428. purified HPGD, NADH fluorescence kinetic, PGE2 substrate. Potency, µM, inactives show at the highest dose activity change, negative = inhibition, hits mostly inhibitors. 150,000 compounds, 4.3% hits. AID 894; active = well fitted inhibition curve with a large enough effect, not every such curve was filed as active; inconclusive = small, poorly fitted or top-dose-only effect, or another doubt; inactive = no such curve, though single readings can be large or run the other way
Target sequence (P15428 whole entry, looked up): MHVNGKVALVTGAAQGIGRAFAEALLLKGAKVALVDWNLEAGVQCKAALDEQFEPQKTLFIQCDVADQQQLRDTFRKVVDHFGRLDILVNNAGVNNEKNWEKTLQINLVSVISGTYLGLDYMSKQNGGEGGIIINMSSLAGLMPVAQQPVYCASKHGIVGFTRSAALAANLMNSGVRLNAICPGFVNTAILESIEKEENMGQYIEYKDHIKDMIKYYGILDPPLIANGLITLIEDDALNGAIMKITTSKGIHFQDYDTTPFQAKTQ
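NADH formation kinetics: reaction with 30 uM PGE2 and 1 mM NAD+ (final), 20 nM enzyme, Tris-HCl pH 8 with Tween 20, after 15 min compound preincubation at room temperature. Fluorescence change, last versus first of five reads.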
Luc counter – blocks Kinase-Glo luciferase, a counter-screen artifact | AID 1379 | 200,000 compounds, 0.28% hits | Potency, µM (series often up to 38.3 µM), inactives show top-dose activity change, negative = inhibition, most hits filed as inhibitors | Kinase-Glo luciferase, ATP luminescence, 8 min; also: nearly all actives have a fitted effect of over 60% in size
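Light output from Kinase-Glo luciferase with luciferin and 10 uM ATP in 50 mM imidazole pH 7.2, KCl, MgCl2, Tween 20, BSA; compound pin-delivered, 8-min ambient incubation, then luminescence read.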
IMPase Li cell – membrane-permeable IMPase blocker, potentiated with lithium; Potency, µM (highest dose often 59.4 µM), inactives show at the highest dose activity, negative = IMPase inhibition, hits mostly inhibitors; AID 1457; 210,000 compounds, 0.35% hits; CHO-M1 cells, IP1 TR-FRET (IP-One), carbachol + lithium;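 also: IP1 builds up when IMPase is blocked and the TR-FRET signal falls; plate controls were basal vehicle for no effect and high inhibitor control for full effect; nearly all actives have a fitted effect of over 50% in size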
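CHO cells stably expressing M1 receptor (2000/well, cultured 16–30 h) treated 30 min at 37C with compound plus low lithium. Cytosolic IP1 by TR-FRET (665/620 ratio and 620 channel) after 10 min lysis; AC50 by Hill fit.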
An asterisk follows results filed as active; u = inconclusive; x = no result shown; [ ] = dose if it differs, or a comment. Hits are enriched below; roughly 9% of the tested compounds scored in any of these assays. Unless noted, calls follow the shape of the dose curve; as a rule, active = well fitted curve in the direction sought with a large enough effect; inconclusive = small, poorly fitted or top-dose-only effect, or another doubt; inactive = no such curve, though single readings can be large; an effect the other way counts as inactive or inconclusive. Unless noted, % is scaled to controls: 0 for no effect and ±100 for the full control effect; potency is read from the fitted curve at half-maximal effect.

SMILES | LMNA splice mod | ALDH1A1 block | HPGD inh | Luc counter | IMPase Li cell
Cc1ccc(OCC(=O)NC(=S)Nc2cccc(NC(=O)c3ccc(Cl)cc3Cl)c2)cc1 | 4.2% | -8.5% | -7.2% | -1.6% | 5.5%
CC(=O)c1cccc(NC(=S)NC(=O)c2ccccc2C)c1 | 22.9%[46 µM] | u | x | 2.2% | 15.8%
CN(c1ccccc1)S(=O)(=O)c1ccc(NC(=S)NC(=O)C2CC2)cc1 | u | u | -6.5% | -3.7% | 8.3%
CCC(C)(C)n1nnnc1C(c1cccs1)N1CCc2ccccc21 (stereo not drawn) | u | 14.1µM* | -17.0% | -2.1% | 28.2%[38.3 µM]
CC(=O)c1ccc(N2CCN(c3ccc(C(N)=O)cc3[N+](=O)[O-])CC2)cc1 | x | 4.4% | x | 1.2% | 13.4%
CN(C)c1ccc(/C=N/N=C/c2ccccc2O)cc1 | -6.0% | 12.6µM* | -7.2% | -20.1% | u
COc1ccc(S(=O)(=O)N(C)C)cc1NCC(=O)Nc1cccc(C#N)c1 | x | 20µM* | x | 2.1% | 7.4%
Cc1ccccc1CSCC(=O)NC(=O)NCc1ccco1 | 4.9% | 25.1µM* | -29.1% | 1.3% | 4.7%[38.3 µM]
C=CCn1c(-c2ccccc2[N+](=O)[O-])n[nH]c1=S | x | u | x | -3.0% | 5.3%
O=c1cc(-c2ccccc2)oc2c(O)c(O)ccc12 | x | 3.98µM* | 3.16µM* | -4.2% | 38.0%
Cc1ccc(CC(=S)N2CCOCC2)cc1 | x | 23.8µM* | x | x | 3.2%
CCCCN(C(=O)CSc1nncn1-c1ccccc1OC)c1c(N)n(Cc2ccccc2)c(=O)[nH]c1=O | -7.0%[46 µM] | 2.24µM* | x | -2.8% | 1.2%
CCOc1ccc(-c2ccc(SCC(=O)N3CCN(c4ccccc4)CC3)nn2)cc1 | -1.5% | 17.8µM* | -3.7% | 1.6% | 0.5%
CN(C)CCCNc1ncnc2scc(-c3ccccc3)c12 | x | 17.8µM* | x | -0.3% | 13.2%
COc1cc(/C=C(\NC(C)=O)C(=O)Nc2ccc(NC(C)=O)cc2)ccc1OC(C)=O | -10.5% | 0.251µM* | -11.8% | -0.2% | 4.2%
COc1ccc(C(=O)c2sc3nc(-c4ccccc4)ccc3c2N)cc1 | -4.7% | u | -13.8% | -4.7% | -2.2%
CC(C)(C)CC(=O)NCc1ccc(F)cc1 | -3.7% | 13.6% | 22.4µM* | 2.2% | -9.4%[38.3 µM]
O=C(Cn1nc2c(cc1=O)CCCC2)Nc1ccc(F)cc1F | -1.2%[46 µM] | x | x | x | x
CC[n+]1ccc(/C=C/c2ccc(N(C)C)cc2)c2ccccc21 | u | 22.4µM* | x | u | 154.7%
CCCCn1nnnc1SCC(=O)c1ccc(C)c(C)c1 | u | 7.94µM* | x | x | x
CCOC(=O)c1c(C)c(C(=O)N2CCCCCC2)c(C)n1C | -4.3% | 0.4% | 15.8µM* | -1.4% | -11.4%[38.3 µM]
O=C(c1ccco1)[C@@H]1[C@@H]2C(=O)N(c3ccc(Br)cc3)C(=O)[C@@H]2C2c3ccccc3C=CN21 (stereo partly drawn) | 10.4% | 11.2µM* | u | 0.5% | -2.6%[38.3 µM]
CC(C)(C)CC(=O)NC(=S)Nc1ccccc1C(F)(F)F | 13.4% | -6.6% | 25.1µM* | -9.3% | 15.1%[38.3 µM]
Cc1ccc(Cl)cc1NC(=S)N1CCC(c2ccccc2)C1 (stereo not drawn) | x | 3.9% | x | -0.1% | -14.4%
O=C(CCn1c(=O)c2ccccc2n(CC(=O)NC2CCCC2)c1=O)NCCc1ccc(Cl)cc1 | 8.9% | 5.5% | -15.1% | -3.2% | 26.5%[38.3 µM]
SMILES | LMNA splice mod | ALDH1A1 block | HPGD inh | Luc counter | IMPase Li cell
CCCCNC(=S)Nc1ccc2nc3n(c(=O)c2c1)CCCCC3 | u | -14.3% | 14.1µM* | -1.3% | -0.8%
COC(=O)NC(c1cccs1)C(C(C)=O)C(=O)OC (stereo not drawn) | x | -5.0%[13.5 µM] | x | x | x
COc1ccc(N2C(=O)CC(NCCNc3ccc([N+](=O)[O-])cn3)C2=O)cc1 (stereo not drawn) | u | 1.78µM* | -15.6% | -0.1% | -4.2%
O=C(NCc1ccc2c(c1)CCN2C(=O)c1ccncc1)c1cccc(F)c1 | 5.4%[46 µM] | x | x | x | x
Cc1cccc2cc(-c3nc4c(C)cccn4c3NCc3ccco3)c(=O)[nH]c12 | -1.0% | 20µM* | 2.3% | -5.2% | 16.1%[38.3 µM]
O=C(c1cccc(F)c1)N1CCC2(CCCN(c3cccc(-c4ccccc4)c3)C2)CC1 | x | 11.2µM* | -14.4% | 0.3% | 3.3%
NC(=O)C1CCN(C2=C(Cl)C(=O)c3ccccc3C2=O)CC1 | u | u | 14.1µM* | u | 90.0%[38.3 µM]
OC1(c2cccc(C(F)(F)F)c2)CCN(Cc2nnnn2Cc2ccccc2)CC1 | u | -13.1% | x | 2.2% | 4.8%
CC(C)c1ccc(NC(=S)NN(c2ccccc2)c2ccccc2)cc1 | 13.8% | 14.1µM* | 22.4µM* | -1.1% | 11.8%
Cc1ccccc1C1C(C#N)=C2N=C(N)c3c(sc4c3CCCCC4)N2C2=C1C(=O)CCC2 (stereo not drawn) | u | 2.24µM* | -11.5% | 0.2% | -1.0%[38.3 µM]
Cc1ccc(N(CC(=O)NCCSCc2ccco2)S(C)(=O)=O)cc1 | -0.6% | 8.91µM* | -8.7% | 2.3% | 20.4%[38.3 µM]
Cc1ccc([N+](=O)[O-])cc1NC(=S)NC(=O)C(C)(C)C | 2.5% | 4.47µM* | 7.08µM* | -4.6% | 22.8%[38.3 µM]
NN/C(=C\[N+](=O)[O-])Nc1ccccc1 | u | u | x | -2.9% | 8.6%
S=C(NCC1CCCO1)Nc1ccccc1Cl (stereo not drawn) | 19.3% | 0.3% | 12.6µM* | -6.8% | 0.8%
COc1cccc(N2CC(NC(=O)COc3ccccc3F)CC2=O)c1 (stereo not drawn) | 6.4%[46 µM] | x | x | x | x
COc1cccc(C(=O)NC(=S)Nc2ccc(Cl)c(C(=O)O)c2)c1 | -0.4% | u | -17.4% | 1.0% | -6.7%[38.3 µM]
O=C(O)/C=C1\NC(=O)c2ccccc21 | 9.0% | 4.6% | -11.8% | 1.4% | -0.8%[38.3 µM]
COc1ccc(C(=O)N2CCN(C(C)=O)CC2)cc1S(=O)(=O)N1CCOCC1 | x | 15.7% | x | 0.8% | -0.8%
C=CCOC(=O)C1=C(C)N=C2SCCC(=O)N2C1c1ccc(OC(=O)c2ccco2)cc1 (stereo not drawn) | 1.7% | 20µM* | -24.4% | -1.6% | 10.9%[38.3 µM]
C=CC#CC[N+]1(CC#Cc2ccccc2)CCOCC1 | 6.5% | u | 25.1µM* | -0.6% | 16.5%
Cc1ccc(N=Nc2ccc(C)cc2NC(=O)Nc2ccccc2F)cc1 | x | 4.7% | x | x | x
CCc1ccc(OCCCC(=O)Nc2nccs2)cc1 | x | -10.8% | x | -0.2% | 5.9%
O=C(NC1CCCCC1)C(=S)N1CCOCC1 | x | 23.8µM* | x | -2.8% | 1.9%
O=C(COC(=O)c1cc(-c2cccs2)nc2ccccc12)NC1CCS(=O)(=O)C1 (stereo not drawn) | x | u | x | 9.9% | -12.0%
